Experimental data taken from PubChem BioAssay (NCATS).
Several values for one entry are separate records, joined by “and”; a condition that tells them apart may be missing. Equal values may be shown once. Activity calls are given as the source filed them. The call rests on the fitted dose curve; in most records, active means well fitted activation curve with a large enough effect; inconclusive means small, poorly fitted or top-dose-only effect; inactive means no such curve, though single readings can be large or run the other way.

Target: Cytochrome P450 3A4 (Homo sapiens) (UniProt P08684)
Assay: qHTS Assay for Activators of Cytochrome P450 3A4 (AID 885); further: nearly all actives have a fitted effect of over 65% in size
Details: recombinant CYP3A4, Luciferin-PPXE luminescence, 60 min; series mostly up to 57.1 µM; activity change, positive = activation: at the top concentration
Procedure, shortened: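 Human CYP3A4 (20 nM) with Luciferin-PPXE at 25 uM (its KM) in 200 mM KPO4; 10 min compound preincubation, then NADPH regeneration and 60 min reaction at RT. Luciferin read by luminescence; normalized to 57 uM ketoconazole full inhibition.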

Chain of Cytochrome P450 3A4 (Homo sapiens) (P08684 whole entry, looked up): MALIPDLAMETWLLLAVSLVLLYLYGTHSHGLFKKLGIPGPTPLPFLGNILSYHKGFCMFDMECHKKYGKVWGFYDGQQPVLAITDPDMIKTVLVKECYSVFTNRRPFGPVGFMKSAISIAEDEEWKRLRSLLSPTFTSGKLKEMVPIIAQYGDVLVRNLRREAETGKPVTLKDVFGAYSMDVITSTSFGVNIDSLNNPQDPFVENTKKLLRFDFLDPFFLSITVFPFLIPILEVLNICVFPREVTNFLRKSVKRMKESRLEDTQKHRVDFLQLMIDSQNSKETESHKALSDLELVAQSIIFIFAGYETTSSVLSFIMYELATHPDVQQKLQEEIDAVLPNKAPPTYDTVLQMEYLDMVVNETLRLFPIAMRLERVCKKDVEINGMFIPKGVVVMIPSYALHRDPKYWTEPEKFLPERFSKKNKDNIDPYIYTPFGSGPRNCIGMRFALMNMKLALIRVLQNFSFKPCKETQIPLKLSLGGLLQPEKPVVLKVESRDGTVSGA

Activity change, positive = activation, inactive:
COc1c(CC(=O)c2cc3c(cc2O)OC(C)(C)C(O)C3)ccc2c1C=CC(C)(C)O2 (stereo not given) -48.1%
CC1CCC2C(=O)N3C(CCC(C)[C@H]3c3cccc(N4CCCC4=O)c3)C(=O)N2C1c1cccc(N2CCCC2=O)c1 (stereo not given in full) -53.3% [at 11.4 µM]
CCC[C@@H]1C[C@@]1(CCC)C(NC(=O)OCc1ccccc1)c1ccc(-c2ccccc2)cc1 (stereo not given in full) -59.3%
CCCCCC(=O)O[C@@]1(C(C)=O)CCC2C3CCC4=CC(=O)CC[C@@]4(C)C3CC[C@]21C (stereo not given in full) -70.2%
COC(=O)[C@@H]1CC[C@H](C)[C@@H](c2ccc(C)cc2)N1C(=O)c1ccc(/C=N\OC[C@@H]2O[C@H](c3ccccc3)C=C[C@@H]2Oc2ccc(OC)cc2)cc1 -30% [at 11.4 µM]
O=C1[C@@H]2[C@H]3[C@H](O)[C@H](O)C/C(=N/OC[C@@H](O)COCc4ccco4)[C@@H]3CC[C@H]2C(=O)N1c1ccc(F)cc1F -48.8% [at 11.4 µM]
COc1ccc(OC)c(-c2ccccc2/C=N/NS(=O)(=O)c2ccc(C)cc2)c1 -59.9% [at 11.4 µM]
CCCCCCCC#Cc1ccccc1C(NC(=O)OC)C(C(=O)OC)C(=O)OC (stereo not given) -56.4% [at 11.4 µM]
COc1ccc(-c2coc3c(OC)c(OC)cc(O)c3c2=O)cc1 -50.7%
C/C(CCC(=O)OC[C@@H]1O[C@H](C#Cc2ccccc2)C=C[C@@H]1Oc1ccc(C)cc1)=N/OC[C@@H](C)[C@H](OCc1ccccc1)C(C)C -45.8% [at 11.4 µM]
CNC1CCC(c2ccc(Cl)c(Cl)c2)c2ccccc21 (stereo not given) -74%
COC(=O)C/C=C/C(C)C(OCc1cccc(-c2ccccc2)c1)C1CCCCC1 (stereo not given) -35.3% [at 11.4 µM]
CC(C)C(=O)N[C@@H]1CCCN1C(=O)/C=C\c1ccccc1 -30.2% [at 11.4 µM]
COC(=O)C1=C(C)N(Cc2ccccc2)[C@]23O[C@](C(=O)OC)(C(=O)N2C1c1ccccc1)C1C(=O)N(C)C(=O)C13 (stereo not given in full) -51.8% [at 11.4 µM] and -36.4% [at 11.4 µM]
C=CC(C1=CC(=O)C(OC)=C(OC)C1=O)c1ccccc1 (stereo not given) -53.4%
C/C=C/C1Oc2ccc(OC)cc2N2C(=O)C(C)C(OCOC)C12 (stereo not given) -50.7% [at 11.4 µM]
O=C1[C@@H]2[C@H]3[C@H](O)[C@H](O)C/C(=N/OC[C@@H](O)COCc4ccco4)[C@H]3CC[C@H]2C(=O)N1c1ccc(F)cc1F -44.4% [at 11.4 µM]
CCOC(=O)OCC1OC(C#Cc2ccc(Br)cc2)C=CC1OC(=O)OCC (stereo not given) -52.5% [at 11.4 µM]
CC(C)CO/N=C1/C[C@@H](O)[C@@H](O)[C@@H]2[C@@H]3C(=O)N(Cc4ccc5c(c4)OCO5)C(=O)[C@H]3CC[C@H]12 -96.6% [at 11.4 µM]
CO[C@@H]1COC(=O)C/C=C\[C@H](C)COC(=O)[C@H](Cc2ccccc2)NC(=O)C/C=C\[C@H]1C -56.6% [at 11.4 µM]
C=CCc1cccc(C2C(C)CCC3C(=O)N4C(CCC(C)C4c4cccc(CC=C)c4)C(=O)N32)c1 (stereo not given) -58.4% [at 11.4 µM]
CC(=O)OC[C@@H]1O[C@@H](O/N=C2/C[C@@H](O)[C@@H](O)[C@@H]3[C@@H]4C(=O)N(c5cccc(Oc6ccccc6)c5)C(=O)[C@H]4CC[C@H]23)[C@H](OC(C)=O)[C@H](OC(C)=O)[C@@H]1OC(C)=O -36.6% [at 11.4 µM]
CCC12C=C(/C=C/c3ccccc3)C(CC)(C1)C(c1ccccc1)CC2=O (stereo not given) -32.8% [at 11.4 µM]
CCC1CN2CCc3cc(OC)c(OC)cc3C2CC1CC1NCCc2cc(OC)c(OC)cc21 (stereo not given) -54%
CC1(C)CC[C@]2(C(=O)O)C(O)C[C@@]3(C)C(=CCC4[C@@]5(C)CCC(O)C(C)(C)C5CC[C@@]43C)C2C1 (stereo not given in full) -54.8%
COC(=O)NC(/C(C(=O)OC)=C(\C)NCc1ccccc1)c1ccc2ccccc2c1 (stereo not given) -55.9% [at 11.4 µM]
CC(C)c1c(O)ccc2c1CCC1C(C)(C)CCC[C@@]21C (stereo not given in full) -42.3%
COC(=O)C(/C=C/C(C)Cc1cc(Br)cc(OCc2ccccc2)c1OC)OCc1ccccc1 (stereo not given) -50.4% [at 11.4 µM]
C#CCCCCCCCCCCCC(O)CC(O)COC(C)=O (stereo not given) -61.4%

Potency, inactive:
COc1cc(C2c3cc4c(cc3C(O)[C@H]3COC(=O)C23)OCO4)cc(OC)c1OC (stereo not given in full)
